GalR3 antag – blocks the human galanin receptor 3. HEK293 GalR3-CNG cAMP membrane potential fluorescence; galR3 body fused to GalR1 C-terminus. inhibition, % at 3 µM. 360,000 tested, 0.44% active;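 active means inhibition above the screen-wide average plus 3 SD, cut at about 13% in these data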;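 further: forskolin and galanin both at EC90 stimulate the cells; cAMP rise reported by CNG channel membrane potential dye signal; 0% = forskolin plus galanin with DMSO and 100% = forskolin alone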
NCOA2 inhibitor – human SRC2 (NCOA2) inhibition. inhibition, % at 9 µM. 370,000 tested, 0.17% active. HEK293 GAL4-SRC2 luciferase reporter, luminescence. Q15596;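 active means inhibition above the mean inhibition of all tested compounds plus 3 SD, set per campaign, cut at about 52% in these data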;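 further: 0% = DMSO treated cells and 100% = cells given Gossypol at 36 µM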
SRC3 inh – inhibitors of human steroid receptor coactivator 3 (SRC3); inhibition, % at 3.6 µM; Q9Y6Q9; HEK293 GAL4-SRC3 luciferase reporter, luminescence; 360,000 tested, 0.17% active;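 active means inhibition above a per-campaign cutoff, the mean of all compounds plus 3 SD, cut at about 60% in these data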;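 further: 0% = DMSO-treated cells and 100% = gossypol-treated cells at 36 µM; higher means less SRC3-driven luciferase light from the GAL4 reporter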
COUP-TFII inh – NR2F2 (human) inhibition, primary screen; P24468; HEK293T NGFI-A luciferase reporter, luminescence; inhibition, % at 8.6 µM; 370,000 tested, 0.7% active; AID 686940;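 active means inhibition above a per-plate cutoff, mean inhibition of test wells between control levels plus 3 SD, cut at about 38% in these data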;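 further: cells cotransfected with COUP-TFII expression vector driving the NGFI-A reporter; 0% = median of COUP-TF2 test wells and 100% = reporter-only cells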
LRH-1 inv ag – suppresses constitutive activity of human LRH-1; O00482; 360,000 tested, 0.13% active; inhibition, % at 3.6 µM; AID 602396; HEK293T StAR-luciferase reporter, LRH-1 transfected, 24 h;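 active means inhibition above the mean inhibition of all tested compounds plus 3 SD, cut at about 73% in these data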;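 further: 0% = DMSO wells and 100% = reporter-only cells lacking LRH-1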
NCOA1 inh – inhibits human SRC1 coactivator; Q15788; AID 588354; HEK293 GAL4-SRC1 luciferase reporter, luminescence; inhibition, % at 3.6 µM; 360,000 tested, 0.12% active;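 active means inhibition above the campaign mean plus 3 SD, with each screening campaign given its own cutoff, cut at about 60% in these data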;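 further: 0% = DMSO treated cells and 100% = gossypol at 36 µM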
Gal4-VP16 ctr – VP16 inhibition counter-screen for COUP-TFII; 2,500 tested, 25% active; shares compounds with COUP-TFII inh; inhibition, % at 8.5 µM; HEK293 Gal4-VP16 luciferase reporter, luminescence; AID 687007; in the data active means inhibition above about 13%
NR2F2 inh conf – confirmation of human COUP-TFII (NR2F2) inhibitors; shares compounds with COUP-TFII inh; HEK293 NGFI-A luciferase reporter, luminescence; inhibition, % at 8.5 µM; 2,500 tested, 45% active;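 active means mean inhibition over three repeats above a set limit taken from the earlier primary screen, cut at about 38% in these data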;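 further: 100% = cells given the luciferase reporter alone without the COUP-TF2 vector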
* hit, by the source's call; . = no result shown. Hits are enriched below; roughly 1.1% of the tested compounds scored in any of these assays.

SMILES	GalR3 antag	NCOA2 inhibitor	SRC3 inh	COUP-TFII inh	LRH-1 inv ag	NCOA1 inh	Gal4-VP16 ctr	NR2F2 inh conf
C=CS(=O)(=O)N(Cc1nnn(Cc2ccccc2)c1Br)[C@@H](CC(C)C)C(=O)OC	.	24.1	.	7.7	.	.	.	.
O=Cc1cn(-c2ccccc2)nc1-c1ccccc1	-7.3	-28.5	-36.2	-0.4	-37.9	-16.5	.	.
O=C(Nc1ccc(Cl)cc1)/C(=C/c1cccc(O)c1)c1nc2ccccc2s1	-2.0	55.4*	26.6	66.2*	53.2	6.3	40.2*	54.4*
OCCN(CCO)CC(O)COc1ccc(C23CC4CC(CC(C4)C2)C3)cc1 (stereo not drawn)	-5.2	73.5*	55.2	87.1*	39.8	41.7	62.5*	72.2*
COc1ccc(-c2nc3ccccc3n2Cc2ccccc2)cc1	-3.4	-34.8	-7.0	-11.3	-6.6	-13.7	.	.
Cc1cccc(-n2ncc3c2CCCC3NC(=O)Cc2c(C)noc2C)c1C (stereo not drawn)	0.4	15.9	-10.9	41.5*	27.6	0.6	-1.2	36.2
COC(=O)c1ccc(Oc2ccc(S(=O)(=O)N3CCCCC3)cc2N)cc1	-10.8	3.2	9.4	38.5*	17.5	13.6	-4.5	26.1
O=C(N/N=C/c1ccc([N+](=O)[O-])o1)c1ccc2c(c1)OCO2	-2.3	67.0*	-16.5	53.9*	47.8	-36.1	45.1*	44.4*
COc1ccccc1-c1cc2nc(-c3ccccc3)cc(N3CCN(C(=O)c4ccoc4)CC3)n2n1	-6.5	14.0	29.2	87.4*	36.3	24.1	9.9	60.2*
Cc1cc(Nc2ccccc2)nc(NCc2ccccc2)n1	-12.1	28.3	0.1	37.8*	19.3	10.2	-5.1	20.8
CC(=O)Nc1cccc(OCC(O)Cn2c(C)nc3ccccc32)c1 (stereo not drawn)	-6.1	0.5	20.9	0.6	9.3	10.0	.	.
CCN(CC)c1nc(-c2ccccn2)nc(-c2ccccc2)c1C#N	-2.5	23.6	32.3	41.2*	45.4	13.5	0.6	10.8
CCC[C@H]1[C@@H](OC(=O)N2CCN(c3ccccc3)CC2)CC[C@@]23CCCN2C(=O)CCC[C@@H]13	.	.	.	-2.8	.	.	.	.
CC(=O)Nc1ccc(/C=C/COC(C)=O)cc1C	.	.	.	-5.1	.	.	.	.
CC(C)(C)c1ccc(C(=O)NCc2ccc(Cl)cc2)cc1	1.4	-35.8	-20.4	2.0	1.4	-19.4	.	.
Cc1ccc(NC(=S)NNC(=O)CSc2nnc(-c3ccc(C)cc3)n2C2CCCCC2)cc1	.	7.3	.	8.4	.	.	.	.
COc1ccc(CNCC#Cc2ccccc2)c(OC)c1	.	8.1	.	15.6	.	.	.	.
Cc1ccc(NC(=O)C2CCN(S(=O)(=O)c3ccc(N4CCCC4=O)cc3)CC2)cc1Cl	-3.6	37.8	5.5	66.1*	23.8	-1.4	2.0	45.8*
Cc1ccc(S(=O)(=O)N2CCN(C(=O)c3cc4c(C)nn(-c5ccccc5C)c4s3)CC2)cc1	-7.3	34.4	-16.1	45.7*	0.1	-4.8	9.7	30.1
CCOC(=O)CC[C@@H]1CC[C@]2(CCCN(C(=O)c3cccnc3)C2)O1	.	-3.8	.	-6.2	.	.	.	.
N#C/C(=C(/O)CCl)c1nnc2n1CCCCC2	-5.0	2.7	7.9	1.5	19.1	-10.0	.	.
COc1ccc(Cl)cc1Nc1nc(-c2sc(NC(=O)C(C)(C)C)nc2C)cs1	-2.3	-33.4	60.8	40.7*	38.0	72.4*	-5.1	41.6*
COc1ccc(C(C(=O)NC2CCCC2)n2c(CSCCOc3ccccc3)nc3ccccc32)cc1 (stereo not drawn)	-0.7	79.0*	.	70.0*	21.4	.	27.7*	45.6*
COc1ccc(CNC(=O)Nc2ccc3c(c2)c(=O)n(C)n3Cc2cccc(C(F)(F)F)c2)cc1	-6.4	-43.8	-18.6	21.4	2.1	-1.1	.	.
Cc1ccc(C2CCC3(CCC(=O)N3CCO)CC2)cc1 (stereo not drawn)	.	-26.4	.	-11.3	.	.	.	.
SMILES	GalR3 antag	NCOA2 inhibitor	SRC3 inh	COUP-TFII inh	LRH-1 inv ag	NCOA1 inh	Gal4-VP16 ctr	NR2F2 inh conf
COC(=O)[C@]12C=CCN1[C@H](c1ccccc1)c1c(c3ccccc3n1S(=O)(=O)c1ccc(C)cc1)C2	.	-11.0	.	-5.2	.	.	.	.
COc1cc2cc(C(=O)Nc3ccc4c(c3)OCCO4)[nH]c2cc1OC	-4.7	40.3	54.9	48.0*	46.5	53.6	-47.4	-8.8
CC(C)(C)c1ccc(S(=O)(=O)N2CCCC(C(=O)N3CCN(Cc4ccccc4)CC3)C2)cc1 (stereo not drawn)	.	11.7	.	44.6*	.	.	5.2	29.4
CCNC(=O)N(C)[C@H]1C[C@H]2c3[nH]c4c(-c5cccc(C)c5)cccc4c3CCN2C[C@H]1[C@H](C)O	.	-4.6	.	11.9	.	.	.	.
COc1ccc2c(c1)CN1CN(Cc3ccc(F)cc3)S(=O)(=O)CC21 (stereo not drawn)	.	-12.2	.	-8.8	.	.	.	.
Cc1nc2ccc(NC(=O)c3ccc(S(=O)(=O)N(C)c4ccccc4)cc3)cc2s1	-11.3	5.2	15.4	49.1*	-12.3	7.3	-17.9	7.7
O=C(c1ccco1)N1CCN=C1SCc1cccc(F)c1	0.8	3.7	9.2	22.5	-46.7	1.1	.	.
CCCN(CCC)c1nc(-c2ccccn2)nc2ccccc12	-13.2	7.8	64.1*	57.4*	28.3	50.2	-1.1	30.6
C=CCN1C(=O)S/C(=C/c2ccc(Sc3nc4ccccc4[nH]3)o2)C1=O	-5.2	10.3	17.3	45.8*	13.6	3.0	-12.1	10.6
c1ccc(-c2ccc(-c3nc(-c4ccccn4)no3)cc2)cc1	-13.4	66.8*	66.4*	63.5*	47.8	55.6	70.9*	87.8*
COc1ccc(C(=O)NC2CCCc3c2cnn3-c2cccc(C)c2C)o1 (stereo not drawn)	-2.5	3.1	-172.2	11.4	1.3	-45.0	.	.
Cc1c(CCC(=O)NCC(=O)NCC(=O)O)c(=O)oc2cc3oc4c(c3cc12)CCCC4	-10.1	32.9	-11.8	-6.5	-22.6	-0.1	.	.
NC(=S)N/N=C/c1ccccc1	1.9	-19.6	15.3	5.5	16.8	-9.4	.	.
CCOc1ccc(S(=O)(=O)Nc2cnc3ccccc3c2)cc1	-8.9	17.3	21.9	43.1*	14.1	12.8	-2.7	29.8
CCCCOc1ccc(Br)cc1CSC(=N)N	23.1*	40.7	-1.4	75.9*	41.4	-4.6	3.8	44.1*
O=C(COc1ccc(Cl)cc1)Nc1ccc(N2CCN(C(=O)c3ccco3)CC2)cc1	-9.6	4.6	24.2	52.1*	10.7	12.3	-1.1	34.9

Assay outcomes (PubChem BioAssay)
